# TIM10 inh = inhibits growth of TIM10 yeast strain; S. cerevisiae TIM10 strain growth, BacTiter-Glo luminescence, 24 h; inhibition, % at 10 µM; 1.4% of 330,000 active; AID 463195;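 active = inhibition of 40% or more at the single tested concentration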;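 also: wild-type TIM10 isogenic control strain grown at permissive 25 °C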
# tim23-1 inh = tim23-1 yeast growth inhibition. AID 463212. S. cerevisiae tim23-1 growth, BacTiter-Glo luminescence, 24 h. inhibition, % at 20 µM. 1.3% of 330,000 active;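 active = growth inhibition of the mutant yeast at or above 50%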;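 also: temperature-sensitive mutant grown at 25 °C; plate controls were DMSO-treated mutant yeast for no effect and medium wells lacking yeast for full effect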
# PfHsp90 set2 = growth inhibition of yeast expressing Plasmodium Hsp90. S. cerevisiae expressing PfHsp90, BacTiter-Glo ATP, 48 h; yeast lacking PDR1 and PDR3 efflux regulators. inhibition, % at 9.4 µM. 0.32% of 310,000 active. AID 504621;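 active = every replicate shows inhibition above about 80%, whatever the replicate mean, limit read from the data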;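 also: 0% = DMSO neutral controls and 100% = 20 µM radicicol positive controls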
# SKKanGAS inh = inhibitors of SKKanGAS S. pyogenes growth in kanamycin (SK-promoter or general growth effect). BacTiter-Glo, 6 h. inhibition, % at 7.5 µM. 1.3% of 300,000 active;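 active = mean replicate score, as percent of positive control median, at least 50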;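 also: strain carries kanamycin resistance gene driven by streptokinase promoter and grows in 40 µg/ml kanamycin; loss of luminescence reflects streptokinase promoter inhibition or plain growth inhibition; 0% = median of DMSO wells and 100% = positive control at its reference dose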
# tim10-1 inh = tim10-1 yeast growth inhibition; S. cerevisiae tim10-1 ts strain growth, BacTiter-Glo, 24 h; AID 463190; inhibition, % at 20 µM; 2.2% of 330,000 active;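 active = inhibition of at least 40%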;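 also: mutant grown at 25 °C; 0% = DMSO wells with yeast and 100% = wells holding no yeast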
# NALP1 inh = inhibitors of NALP1 inflammasome in yeast | S. cerevisiae NALP1/ASC/caspase-1 growth, X-gal OD620, 72 h | inhibition, % at 10 µM | 0.61% of 280,000 active | AID 2071; in the data active = inhibition mostly above about 24%, no sharp cut-off; inactive = mostly below about 32%
# TIM10 conf = TIM10 yeast growth inhibition, confirmed; shares compounds with TIM10 inh; S. cerevisiae tim10 strain growth, BacTiter-Glo luminescence, 24 h; AID 463215; 63% of 4,600 active; inhibition, % at 10 µM;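 active = inhibition of yeast growth at or above a set limit in either of two replicates at 10 µM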;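 also: this counterscreen used the strain with wild-type TIM10; 0% = yeast with DMSO and 100% = medium wells lacking yeast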
# tim23-1 conf = confirmation of tim23-1 mutant yeast growth inhibitors | shares compounds with tim23-1 inh | S. cerevisiae tim23-1 growth, BacTiter-Glo luminescence, 24 h | inhibition, % at 20 µM | 83% of 4,400 active | AID 463218;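 active = inhibition above about 39% in either of two replicate wells at 20 µM, limit read from the data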;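 also: temperature-sensitive tim23-1 mutant grown at 25 °C; 0% = DMSO wells with yeast and 100% = medium wells without yeast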
# Active calls of the source: *; · = not tested or not shown. A selection: hits, their analogues and other compounds. The true share with any hit is near 4.8%.
SMILES,TIM10 inh,tim23-1 inh,PfHsp90 set2,SKKanGAS inh,tim10-1 inh,NALP1 inh,TIM10 conf,tim23-1 conf
CCc1ccc(N2CC(C(=O)N3CCCC3)CC2=O)cc1 (stereo unspecified),-12.0,-4.1,-14.6,-2.1,-9.5,3.8,·,·
CC(C)=C(C#N)c1nc2ccccc2s1,-12.8,15.4,-12.7,-7.0,-11.6,32.3,·,·
CCOc1ccc2nc(NC(=O)COC)sc2c1,5.7,20.4,·,-2.1,20.6,8.4,·,·
O=C(c1ccc2oc(CCCc3ccccc3)nc2c1)N1CCCC(CCCO)C1 (stereo unspecified),27.2,20.2,-0.2,-4.2,26.2,13.7,·,·
COc1ccc(CCNc2nc(=O)[nH]nc2C)cc1OC,-9.5,-6.6,26.1,-11.9,10.4,15.6,·,·
CCOC(=O)n1c(=O)n(Cc2ccc(F)cc2)c2ccccc21,-1.0,29.3,-15.6,1.7,23.7,-13.8,·,·
CC(C)NC(=O)N(C)C[C@H]1Oc2ccc(NC(=O)Nc3ccccc3)cc2C(=O)N([C@H](C)CO)C[C@@H]1C,-3.8,7.7,0.4,·,-3.1,·,·,·
Cc1ccc(-c2cn(-c3ccccc3F)c(=S)[nH]2)cc1,44.6*,61.2*,-16.3,2.5,28.7,8.0,46.8*,47.6*
N/C(=N\OC(=O)c1ccc(Cl)cc1Cl)c1ccc(Cl)cc1,78.9*,82.3*,5.7,1.2,34.3,11.9,84.7*,66.7*
Cc1nc(SCC(=O)NCc2ccccc2)c2c(=O)n(C)c(=O)n(C)c2n1,-4.0,29.1,-5.9,-3.2,10.7,·,·,·
C=CCSC(=C(C#N)C#N)c1cc2c([nH]1)CCCC2,40.8*,52.5*,-26.4,3.1,28.6,12.7,23.1,62.5*
CC(=O)n1c2ccccc2c2ccccc21,21.1,13.2,-24.0,-1.5,24.7,9.6,·,·
O=C(c1ccco1)N1CCN(c2nc(-c3ccc(F)cc3)cs2)CC1,44.3*,82.1*,4.3,-0.7,32.0,-2.6,17.0,34.5
Cc1ccc(-n2sc3ccccc3c2=O)cc1,65.1*,59.1*,-123.6,95.6*,35.8,14.8,1.3,56.5*
O=C(Nc1nc(-c2ccccc2)cs1)c1cccs1,43.6*,53.4*,6.2,3.3,34.3,-65.8,5.2,54.6*
O=C(NCc1ccccc1Br)c1cccc2c1C(=O)c1ccc(N3CCOCC3)cc1S2(=O)=O,-5.3,7.5,·,·,-0.9,·,·,·
Cc1cccc(OCC(=O)Nc2ccccc2N2CCCC2)c1C,-0.6,15.9,·,20.0,12.4,·,·,·
S=c1[nH]c2ccccc2n1CCc1ccncc1,·,·,5.9,·,·,·,·,·
CC1CCN(C(=O)CSc2nnc(-c3cccs3)o2)CC1,-16.5,6.5,2.9,2.8,5.5,5.9,·,·
CCc1sc(C(=O)Nc2ccc3c(c2)OCCO3)cc1Br,54.0*,78.7*,5.2,1.0,39.0,20.3,47.3*,84.9*
O=C(c1ccc(Cl)cc1)C(CN1CCCCC1)c1ccccc1 (stereo unspecified),57.6*,61.8*,-47.6,-6.4,19.0,35.2,62.7*,-44.5
Cc1ccc(-n2c(C)cc(/C=C3\SC(=O)NC3=O)c2C)cc1,14.7,4.9,7.5,31.1,16.5,14.0,·,·
CC1(C)c2[nH]c3ccccc3c2C[C@H]2C(=O)N(Cc3ccccc3F)C(=O)N21,28.2,16.3,4.4,1.0,32.9,·,·,·
COCCCn1nnnc1SCC(=O)N1c2ccccc2CC1C (stereo unspecified),2.3,8.9,8.5,-6.9,-14.2,-5.8,·,·
c1ccc(-n2cnc3cc(NCc4ccco4)ccc32)cc1,53.1*,53.8*,·,-5.4,25.0,19.8,39.3*,68.0*
SMILES,TIM10 inh,tim23-1 inh,PfHsp90 set2,SKKanGAS inh,tim10-1 inh,NALP1 inh,TIM10 conf,tim23-1 conf
Cc1ccc(/C(N)=N/OC(=O)c2ccc(C)cc2Cl)cc1,82.2*,80.2*,11.5,-1.1,23.4,36.2,88.6*,23.5
Cc1sc(NC(=O)c2ccco2)c(C(c2cccnc2)N2CCN(C)CC2)c1C (stereo unspecified),-0.6,24.1,-0.4,1.9,9.7,10.0,·,·
Nc1nsc2ccccc12,33.2,47.1,10.4,-5.3,33.7,39.2,·,·
Cc1ccc(NC(=O)ON=C2CCCC2)cc1,53.5*,52.7*,-7.4,-7.8,-0.2,14.2,68.0*,47.3*
Cc1ccc(C)c(C(=O)Nc2cc(C)nn2-c2nc(C)cc(C)n2)c1,43.2*,53.8*,-24.9,48.0,8.9,16.6,42.8*,48.3*
COc1ccc(C(=O)NCC2(c3ccccc3)CCOCC2)cc1,1.1,11.3,10.3,1.2,12.6,·,·,·
NC(=O)c1ccc(NC(=O)CSc2cn(CC(=O)N3CCOCC3)c3ccccc23)cc1,4.3,-15.7,-1.4,8.0,-6.3,13.4,·,·
COC(=O)N/N=C/c1cc(Br)ccc1O,7.8,2.0,-34.6,-5.3,23.3,-5.3,·,·
COc1ccc(OC)c2[nH]c(C(=O)N/N=C/c3ccccc3O)cc12,44.7*,54.3*,15.7,113.5*,13.6,-36.7,26.2,49.8*
CCOC(=O)c1cnc2c(C)c(Cl)ccc2c1NCCCN1CCOCC1,65.3*,50.8*,-12.9,-3.0,33.3,14.3,59.8*,41.1*
CSCSC1=C(C#N)C(c2ccc(Cl)cc2)C(C(C)=O)=C(C)N1 (stereo unspecified),18.3,23.6,·,·,4.3,33.4,·,·
Cc1ccc2nc(-c3ccc4c(c3)OCCO4)cn2c1,74.3*,51.2*,-5.7,-9.0,34.4,-1.0,75.6*,52.1*
O=[N+]([O-])c1ccc(O)c(/C=N/NC(=S)Nc2ccc(Cl)cc2Cl)c1,45.7*,81.2*,12.1,116.9*,-2.9,·,43.1*,77.0*
CC(C)(C)C(=O)OCc1nc(-c2ccc(F)cc2)cs1,40.9*,31.5,-23.3,-5.0,38.0,-0.4,39.1*,·
COc1ccccc1N1CCN(CC(O)c2ccccc2)CC1 (stereo unspecified),-4.6,12.9,-1.2,-5.2,22.7,18.6,·,·
O=S1(=O)Nc2c(ccc3cccnc23)-c2ccccc21,47.9*,70.0*,150.9*,112.3*,29.0,11.9,56.9*,47.2*
O=C(CSc1ccc(-c2ccccc2)nn1)Nc1ccc2c(c1)OCCO2,55.5*,54.9*,-26.5,-0.3,36.2,33.7,58.5*,79.2*
Cc1cnc(NC(=O)c2c(O)c3cccc4c3n(c2=O)CCC4)s1,·,·,·,-3.6,·,8.6,·,·
Cc1cccc(NC(=S)N/N=C/C(C)c2ccccc2)c1C (stereo unspecified),40.5*,20.3,-5.7,9.8,30.7,-0.5,36.2*,·
N#Cc1nc(NCC(F)F)nc(Nc2cc(F)cc(F)c2)n1,42.3*,68.8*,2.0,·,38.9,·,49.8*,65.5*

# Bioassay records deposited in PubChem by several laboratories.
